Among all 4,100 compounds or so, about 1,600 (39%) were called active. Roughly 25% stayed inconclusive and do not appear here. Calls follow the shape of the dose curve; as a rule, active = well fitted inhibition curve with a large enough effect; inconclusive = small, poorly fitted or top-dose-only effect; inactive = no such curve, though single readings can be large or run the other way. Some of the results follow.
Experiment: qHTS Validation assay for Inhibitors of Plasmodium falciparum Dd2 growth in vitro; also: nearly all actives have a fitted effect of over 70% in size
Conditions: P. falciparum Dd2 in RBCs, SYBR Green growth, 72 h; series mostly up to 28.7 µM; activity change, negative = inhibition: at the top concentration
Method in brief: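 P. falciparum Dd2-infected red blood cells (2.5% hematocrit, 0.3% parasitemia) grown 72 h at 37 °C under 5% O2 with compounds in a titration, 29 uM to 0.5 nM final. Growth read as SYBR Green-1 fluorescence after ~16 h lysis; artesunate 300 nM as positive control.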
% is scaled to controls: 0 for no effect and ±100 for the full control effect; potency is read from the fitted curve at half-maximal effect.

Activity change, negative = inhibition, inactive:
COc1cccc(NC(=O)CCSc2nc(-c3ccco3)cc(C(F)(F)F)n2)c1 0%, CCCc1noc(-c2cccn3c(CNC(=O)c4ccc(Cl)cc4)nnc23)n1 0%, O=C(c1ccc(F)cc1)N1CCn2c(nnc2-c2ccccc2)C1 0% [at 43.1 µM], COc1cccc(NC(=O)CSc2nc(=O)[nH]c3c2CCCC3)c1 -1.41%, Cc1ccc(Oc2nc3c(c(=O)n(Cc4ccccc4)c(=O)n3C)n2C)cc1C 42.4%, O=C(CCc1nc2ccccc2s1)N1CCC(c2nc(C3CCOCC3)no2)CC1 -6.71%, O=C(c1cc(F)ccc1F)N1CC(c2nnc(-c3ccncc3)o2)C2(CCOCC2)C1 (configuration not stated) 59.8%, COc1cc(CN2CCC3(CC2)C(=O)NCN3Cc2ccc(Cl)cc2)ccc1F 4.45%, CC1CCN(C(=O)c2cc3c(s2)CCC(C(=O)NCCCN2CCOCC2)C3)CC1 (configuration not stated) -2.69%, O=C(NC1CCCN(c2cc(-c3ccccc3)[nH]n2)C1)c1cc(F)ccc1F (configuration not stated) -3.71%, CCOc1ccc(CNC(=O)CN2N=C(c3ccccc3)CCC2=O)cc1OC -2.34%, O=C(C1CCC1)N1CCCCCC1c1nnc(-c2ccccc2)o1 (configuration not stated) -20.8%, CCc1noc(-c2cccn3c(CNC(=O)c4ccc(Cl)cc4)nnc23)n1 16.2%, O=C(Cc1cccc(F)c1)N1CCCC(Cc2nc(C3CCOCC3)no2)C1 (configuration not stated) -15.4%, O=C(O)CCC(=O)Nc1ccc(-n2ccc(C(F)(F)F)n2)cc1 57%, COc1ccc(-c2nc3ccccc3o2)cc1NC(=O)COc1c(C)cc(Cl)cc1Cl 13.1%, COC(=O)c1cnn(-c2ccc(C(=O)Nc3cccc(C(C)=O)c3)cc2)c1N 7.57%, O=c1[nH]c(C2CCCN(Cc3ccc(F)cc3)C2)nn1-c1ccc(Cl)cc1 (configuration not stated) -21.6%, COc1cccc(OC)c1C(=O)Nc1cccc(-c2nc3cc(C)cc(C)c3o2)c1 46.6%, CCC(C)NC(=O)C1CCC(CNS(=O)(=O)c2cccc3nsnc23)CC1 (configuration not stated) 27.7%, CCC(=O)N1c2ccccc2CC1C(=O)NCc1ccccc1C (configuration not stated) -8.52%, CC(=O)N1CCN(c2nc3c(s2)CC(C(=O)NCc2cccc(Cl)c2)CC3)CC1 (configuration not stated) -21.9%

Potency, active:
COCCCNc1nc2cc(OC)c(OC)cc2c2nc(-c3ccccc3)nn12 0.237 µM, CCOC(=O)c1c(NC(=O)c2ccccc2)sc2c(O)c(CN(CC)CC)ccc12 0.15 µM, CN(C)CCNC(=O)c1cc(-c2ccccc2F)cc2c1OCCN2Cc1cccnc1 6.85 µM, COc1ccc(-n2cc(CNCCCn3ccnc3)c(-c3ccccc3Cl)n2)cc1 3.35 µM, CCOC(=O)c1c(C)[nH]c(C)c1S(=O)(=O)N1CCCC(C(=O)N2CCN(c3cccc(C)c3C)CC2)C1 (configuration not stated) 1.33 µM, CCNc1nc(OC)nc(Oc2ccc(=O)n(-c3ccccc3)n2)n1 5.96 µM, CCCCn1cc(C(=O)c2cc(Br)ccc2O)cc(C#N)c1=O 13.3 µM, c1ccc(-[n+]2nc(Nc3cccc4ccccc34)sc2-c2c3ccccc3cc3ccccc23)cc1 5.96 µM, Cc1cccn2c(=O)c3cc(C(=O)NC4CCCC4)c(=N)n(CCc4ccccc4)c3nc12 1.88 µM, COc1ccc2cc1Nc1ccc(cc1)C[C@H](NCc1ccc3c(c1)CCO3)C(=O)N(C)[C@H](C(=O)NCCC(C)C)C2 3.35 µM, COc1cccc(Nc2ccc3c(n2)C(C)(C(=O)NCC2CC2)CN(C)C3)c1 (configuration not stated) 12.2 µM, Cc1ccc(/C=N/NC(=O)c2cc3ccccc3cc2O)o1 5.31 µM, COc1ccc(/C(C)=N/NC(=S)NCCc2ccccc2)c(O)c1 3.35 µM, Cc1ccccc1NC(=O)c1c(C)oc2ccc(O)c(CN(C)Cc3ccccc3)c12 2.37 µM, CN(C)c1nc2c(c(=O)[nH]1)CCN(Cc1ccc(Br)cc1)CC2 13.3 µM, COCCN(CCOC)c1nc(N)c2c(N)nc3c(c2c1C#N)CC(=O)N3Cc1ccc(Cl)cc1 5.96 µM, COc1cccc(-c2cc(C(=O)Nc3cc(Cl)ccc3O)on2)c1 4.73 µM, COc1cc2nc(Nc3ccc(C)c(C)c3)nc(N)c2cc1OC 0.75 µM, COCCc1nn2c(=O)cc(COC(=O)C(c3ccccc3)c3ccccc3)nc2s1 2.66 µM, CCc1ccc(NC(=O)CSc2nc3n[nH]c(C)c3c(=N)n2-c2ccc(C)cc2)cc1 6.68 µM, Cc1cc(C(=O)CN2C(=O)NC(c3ccccc3)(c3ccccc3)C2=O)c(C)n1Cc1ccco1 8.41 µM, COc1ccc(C2c3ccc4ccccc4c3Oc3ncn(CCCN(C)C)c(=N)c32)cc1 (configuration not stated) 2.99 µM, CC(=O)c1c(N2CCN(C)CC2)[nH]c(-c2ccccc2)nc1=S 5.96 µM, CCC(=O)N(C1=C(NC(C)C)C(=O)c2ccccc2C1=O)C(C)C 2.37 µM, COc1ccccc1NCc1cc(=O)oc2c(C)c(O)ccc12 5.96 µM

Source: PubChem BioAssay AID1347416 (National Center for Advancing Translational Sciences (NCATS), 2020)
